Compounds with a hit are over-represented: about 2% of the library has one in this group of screens.
ClpP mod = qHTS Assay for Activators of ClpP; ATP-dependent Clp protease proteolytic subunit (Bacillus subtilis (strain 168)), P80244; purified B. subtilis ClpP, FRET peptide cleavage, 20 min; Potency, µM (doses to about 57.5 µM), for the others: top-dose activity change, negative = active; 340,000 compounds, 1.9% hits; AID 651965, 2013; active = well fitted falling curve with a large enough effect; also: potency is read from the fitted curve at half-maximal effect; the source files actives as falling curves though it sought activators and does not explain the sign; nearly all actives have a fitted effect of over 65% in size
Target sequence (P80244 whole entry, looked up): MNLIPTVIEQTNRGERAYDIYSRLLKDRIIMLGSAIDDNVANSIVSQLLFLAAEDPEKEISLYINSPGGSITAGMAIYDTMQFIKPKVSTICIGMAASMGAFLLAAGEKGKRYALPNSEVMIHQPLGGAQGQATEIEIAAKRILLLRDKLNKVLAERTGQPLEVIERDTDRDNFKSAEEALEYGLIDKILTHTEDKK
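ClpP 10 microg/mL final, pH 8 Tris/KCl buffer with BSA, glycerol, Tween-20; compound pinned in; FRET-FV substrate; RT 20 min; Ex320/Em430; ΔFRET vs ADEP 5.8 microM, DMSO, no enzyme.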
IL2 activator = activates IL-2 in a cell-based reporter assay. IL-2 activation reporter assay, cell-based qHTS; stimulated with anti-CD3/CD4/CD28 beads; in transgenic mouse T cells. activation, % (series mostly up to about 46 µM). 360,000 compounds, 0.065% hits. AID 652025; in the data active = activation above about 50%; also: 0% is about no effect
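Unstimulated transgenic mouse T cells preincubated 60 min with compound, then stimulated with anti-CD3/anti-CD4-coated beads plus anti-CD28 for 18 h at 37 degrees C. IL-2 response read as EGFP and DsRed fluorescence by plate cytometry.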
NPSR antag = neuropeptide S receptor (human) antagonism, cAMP | Q6W5P4 | CHO-NPSR cells, cAMP TR-FRET, antagonist mode | Potency, µM (titrated, usually from 38.3 µM), without a hit: top-dose activity change, negative = inhibition, actives largely listed as inhibitors | 220,000 compounds, 1% hits; also: potency is read from the fitted curve at half-maximal effect; % is scaled to controls: 0 for no effect and ±100 for the full control effect; nearly all actives have a fitted effect of over 50% in size
PKM2 activator = PKM2 (human) enzyme activation. 260,000 compounds, 0.34% hits. P14618. AID 1631. purified PKM2, Kinase-Glo ATP luminescence, activation; response scale: 0% is enzyme alone, no compound. Potency, µM (highest dose often 57.5 µM), without a hit: at the top dose activation, most hits filed as activators; also: potency is read from the fitted curve at half-maximal effect; % is scaled to controls: 0 for no effect and ±100 for the full control effect; nearly all actives have a fitted effect of over 55% in size
Target sequence (P14618 whole entry, looked up): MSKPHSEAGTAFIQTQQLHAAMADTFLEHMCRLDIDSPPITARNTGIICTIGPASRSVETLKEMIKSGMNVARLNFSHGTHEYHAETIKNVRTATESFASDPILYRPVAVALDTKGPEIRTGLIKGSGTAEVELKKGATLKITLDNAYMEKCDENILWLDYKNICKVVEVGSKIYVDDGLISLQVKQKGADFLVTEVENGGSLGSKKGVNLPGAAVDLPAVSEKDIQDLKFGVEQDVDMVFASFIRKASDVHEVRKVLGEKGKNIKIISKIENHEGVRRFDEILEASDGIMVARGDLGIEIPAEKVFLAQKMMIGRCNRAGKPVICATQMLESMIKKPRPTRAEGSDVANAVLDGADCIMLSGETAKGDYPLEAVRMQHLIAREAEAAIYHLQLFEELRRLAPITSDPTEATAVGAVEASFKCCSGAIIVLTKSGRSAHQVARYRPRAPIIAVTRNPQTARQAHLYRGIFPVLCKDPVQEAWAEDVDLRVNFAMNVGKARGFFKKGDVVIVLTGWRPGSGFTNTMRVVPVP
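Purified hPK-M2 (>95%) run at intermediate activity with 0.1 mM ADP and 0.5 mM PEP in 50 mM imidazole pH 7.2, KCl, MgCl2; 1 h room temperature. ATP formed read by Kinase-Glo luminescence; normalized to uninhibited and no-enzyme controls.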
An asterisk follows results filed as active; ? = inconclusive; / = no result given; [ ] = remark or other dose. Unless noted, calls follow the shape of the dose curve; as a rule, active = well fitted curve in the direction sought with a large enough effect; inconclusive = small, poorly fitted or top-dose-only effect, or another doubt; inactive = no such curve, though single readings can be large; an effect the other way counts as inactive or inconclusive.

SMILES	ClpP mod	IL2 activator	NPSR antag	PKM2 activator
Clc1ccc(-c2cn3cccnc3n2)cc1	91.9%	5.4	5.3%[46.1 µM]	-6.4%
CS(=O)(=O)c1ccccc1C(=O)Nc1ccc(-c2nc3ccccc3[nH]2)cc1	-8.4%	1.5	/	2.2%[0.46 µM]
COc1ccc(S(=O)(=O)N2c3ccc(Cl)cc3[C@](O)(c3ccccc3Cl)[C@@H]2C(=O)N2CCC[C@H]2C(N)=O)cc1OC	/	/	/	-6.5%
Cc1ccc(-n2ncc(C(=O)NCCN3CCN(C)CC3)c2C2CCN(C(=O)OC(C)(C)C)CC2)cc1C	0.7%	/	/	/
Cc1c(O)ccc2c3c(c(=O)oc12)CCC(C)C3 (stereo unspecified)	25.1µM*	0.6	18.3%[46.1 µM]	3.0%
CCc1nnc(NC(=O)CSc2nc(-c3ccc(F)cc3)cc(-c3ccccc3)c2C#N)s1	-13.7%	-0.9	7.94µM*	0.3%
S=C(c1ccc(Br)cc1)N1CCCC1	25.1µM*	0.5	/	/
CCOC(=O)Nc1sc(C)c(C)c1C(=O)OCC	-4.7%	0.1	5.8%	7.9%
COc1ccc(CCNC(=O)CSc2nc3ccccc3nc2Cc2ccc(C)cc2)cc1OC	-3.5%	/	/	/
Cc1cc2n(n1)C(c1ccc3c(c1)OCO3)Nc1c(C)cccc1-2 (stereo unspecified)	-2.0%	0.5	-15.5%[46.1 µM]	13.4%
CCOC(=O)C1(C)C=C(Nc2ccc(O)cc2)C(=O)N1c1ccc(O)cc1 (stereo unspecified)	0.2%	0.0	-4.4%	-15.9%
COc1ccc(N2C(=O)CC(Sc3nnc(-c4ccccc4)o3)C2=O)cc1 (stereo unspecified)	19.5%	-1.4	?	20µM*
Nc1ccc(N2N=C(N3CCCC3)CC2=O)cc1	-0.2%	-1.8	/	/
O=C(OCC(=O)N1CCOCC1)c1ccc2ccccc2c1O	28.2µM*	-1.7	/	/
C=C(c1ccccc1O)n1ccnc1	12.6µM*	-1.1	/	/
CCn1cc(S(=O)(=O)c2ccccc2)c(=O)c2cc(F)c(N3CCCC3)cc21	25.1µM*	/	/	/
CN(CCOc1ccccc1)C(=O)c1ccc2c(=O)n3c(nc2c1)CCC3	-4.5%	-1.3	/	/
CCOc1ccc(CN(C)C(=O)CCl)cc1	0.6%	-0.7	-13.6%	-5.6%
Cn1c(=S)[nH]c2cc(C(=O)N3CCN(C(=O)c4ccccc4)CC3)ccc2c1=O	-0.6%	/	/	/
COc1ccc(C(=O)N2CC3(CC(c4cccc([N+](=O)[O-])c4)=NO3)C[C@H]2C(=O)NCC(N)=O)cc1 (stereo partly specified)	-1.0%	-0.3	6.8%[46.1 µM]	-2.3%
CC(=O)N1N=C(c2ccc(C)cc2)CC1c1ccco1 (stereo unspecified)	/	1.0	17.8%	?
CCN(C[C@H]1N[C@@](C)(C(=O)OC)[C@H]2C(=O)N(C)C(=O)[C@@H]12)S(=O)(=O)c1ccc(-c2ccccc2)cc1	0.0%	-0.1	/	/
CN1C(=O)C(Cl)(Cl)C(=O)c2ccccc21	/	-4.0	15.5%	-3.3%
CCc1nnc2c(NCc3ccc(F)cc3)nc3ccccc3n12	-7.8%	/	/	/
CC(C)(C)NC(=O)Nc1ccc2nccnc2c1	20µM*	-1.7	-4.9%[46.1 µM]	-5.5%
SMILES	ClpP mod	IL2 activator	NPSR antag	PKM2 activator
CCN1CCN(CCNC(=O)Cn2c(=O)c3cccn3c3ccc(F)cc32)CC1	-29.9%	-1.7	/	/
CCOc1ccc(NC(=O)/C(C#N)=C/c2ccc(N3CCCC3)c(C)c2)cc1	-3.7%	269.7*	-52.4%	2.3%
O=C(Cn1c(-c2cccs2)cc2cc(F)ccc21)NCCCN1CCN(c2ccc(F)cc2)CC1	31.6µM*	/	/	/
Cc1ccc(OCC(=O)Nc2nnc(SCc3cc(=O)c4ccccc4[nH]3)s2)cc1C	-0.3%	/	/	/
CC(C)CC1NC(=O)N(CC(=O)N2CCN(S(=O)(=O)c3ccc(Cl)cc3)CC2)C1=O (stereo unspecified)	2.6%	-1.1	-8.6%[46.1 µM]	0.5%
O=C(Nc1ccc(Oc2ccccc2)cc1)C1CCN(c2c3c(nc4ncnn24)CCC3)CC1	-6.9%	-0.3	12.6µM*	-5.6%
Cc1ccc(-c2nn(-c3ccccc3)cc2/C=C2\SC(=S)N(CC(=O)O)C2=O)cc1	0.6%	4.9	12.6µM*	?
COc1ccc(NC(=O)c2cccc(NC(=O)c3ccccc3)c2)c(OC)c1	0.1%	-0.7	/	0.6%
O=C(CNC(=O)c1ccc(Br)o1)NNC(=O)c1ccccc1	-6.0%	-2.4	/	/
Cc1cc(=O)[nH]c(SCC(=O)N2CCCC2)n1	22.4µM*	1.2	/	/
CCc1ccccc1NC(=S)N1CCN(c2cccc(OC)c2)CC1	10µM*	0.1	/	-1.0%
CN(Cc1cccs1)C(=O)COc1ccc(-c2nnco2)cc1	1.3%	-0.4	-6.3%[7.67 µM]	3.1%
CC(=O)c1ccc(S(=O)(=O)NC2CC(=O)N(c3ccc(Cl)cc3)C2)cc1 (stereo unspecified)	2.5%	-3.0	/	/
COc1ccc(-c2cc(-c3ccccc3)c(C#N)c(S(C)=O)n2)cc1 (stereo unspecified)	?	-0.6	?	-3.7%
CCN(CC)C(=O)Cn1cc(S(=O)(=O)CC(=O)Nc2ccccc2C)c2ccccc21	28.2µM*	0.3	/	/
COc1ccc(NC(=O)c2sc3nc4c(cc3c2N)CCCCCC4)cc1	3.8%	/	/	/
O=C(Nc1ccccc1)N1CCC(C(=O)N2CCN(S(=O)(=O)c3cccc(F)c3)CC2)CC1	0.3%	-1.9	-15.6%[46.1 µM]	-4.7%
Cc1ccc(NC(=O)CN2CCN(S(=O)(=O)c3cccs3)CC2)cc1S(=O)(=O)N(C)C	31.6µM*	-1.3	-26.0%	-2.2%
CC1(C)CC(=O)C=C(NC2=CC3OC(c4ccccc4)OCC3OC2=O)C1 (stereo unspecified)	-0.9%	-0.9	2.51µM*	11.0%
CC(=O)N1CCc2c(sc(NC(=O)c3ccc([N+](=O)[O-])o3)c2C#N)C1	-5.2%	0.2	2.51µM*	-19.6%
Cc1cnc(-c2nnc(N(C)C(=O)C3CCCO3)s2)cn1 (stereo unspecified)	28.2µM*	-3.2	7.2%[7.67 µM]	-6.5%
CCN(CC)S(=O)(=O)c1ccc(N2CCCCC2)c(NC(=O)/C(C#N)=C/c2ccc(OC)cc2)c1	-0.9%	-0.8	-14.3%	6.8%
CCOc1ccc(CCNC(=O)c2cccc3c2C(=O)N(CCOC)C3)cc1OCC	1.1%	55.3*	/	/
NS(=O)(=O)c1ccc(NC(=O)COC(=O)C2(c3ccccc3F)CCCC2)cc1	25.1µM*	-1.6	-28.6%	5.1%
Cc1c(O)ccc2c3c(c(=O)oc12)CCCC3	25.1µM*	-0.7	-4.5%[46.1 µM]	-4.7%
SMILES	ClpP mod	IL2 activator	NPSR antag	PKM2 activator
O=[N+]([O-])c1ccc(Sc2nnnn2-c2ccccc2)nc1	/	-0.9	14.3%	17.8µM*
COc1cccc(C2C(C(=O)Nc3ccc(Cl)cc3)=C(C)Nc3c(C(=O)Nc4ccccc4)cnn32)c1OC (stereo unspecified)	28.2µM*	/	/	/
Cc1cccc(C(=O)Nc2ccccc2C(=O)OCC(=O)Nc2ccc(C#N)cc2)c1	15.8µM*	0.0	-17.2%	-5.6%
NC(=O)C1=C(N=C2CCCCC2)CCCC1	31.6µM*	-2.4	/	/
N=c1c2c(-c3ccccc3)c(-c3ccccc3)n(Cc3ccccc3)c2ncn1CCCn1ccnc1	1.4%	-0.6	?	12.8%
COc1ccc(/C=C(/NC(=O)c2ccccc2Cl)C(=O)NCCCC(=O)O)cc1	/	-2.0	-4.9%	-2.2%
Cc1c(N2C(=O)CS/C2=N\N=C\c2ccc(Br)cc2)c(=O)n(-c2ccccc2)n1C	0.1%	-0.3	-14.3%[46.1 µM]	-1.0%

Screening data from PubChem BioAssay.
